Screening results as filed in PubChem.
TEAD-YAP inh – TEAD-YAP interaction inhibition, primary screen, TEAD-YAP interaction inhibitor project, luminescence, HEK-TIYL cells. TEAD-Gal4/YAP UAS-luciferase luminescence. inhibition, % at 9.12 µM. hit rate 1.4% among 640,000; in the data active means inhibition above about 32%
MITF inh – MITF inhibitors, primary screen, biochemical, AlphaScreen, human | Microphthalmia-associated transcription factor (Homo sapiens), O75030 | inhibition, % at 2.6 µM | AlphaScreen MITF homodimerization, bead proximity signal | hit rate 0.91% among 650,000 | AID 1259374, 2018; in the data active means inhibition above about 50%
FBW7 activator – FBW7 E3 ligase activators, primary screen, biochemical, AlphaScreen, human; AID 1259310, 2017; F-box/WD repeat-containing protein 7 (Homo sapiens), Q969H0; hit rate 0.13% among 650,000; AlphaScreen FBW7–phospho-cyclin E peptide binding, activator screen; normalized activity (activation), % at 26.1 µM; in the data active means normalized activity above about 1.9%;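 further: purified mutant Fbw7 with reduced substrate affinity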
Target sequence (Q969H0 whole entry, looked up): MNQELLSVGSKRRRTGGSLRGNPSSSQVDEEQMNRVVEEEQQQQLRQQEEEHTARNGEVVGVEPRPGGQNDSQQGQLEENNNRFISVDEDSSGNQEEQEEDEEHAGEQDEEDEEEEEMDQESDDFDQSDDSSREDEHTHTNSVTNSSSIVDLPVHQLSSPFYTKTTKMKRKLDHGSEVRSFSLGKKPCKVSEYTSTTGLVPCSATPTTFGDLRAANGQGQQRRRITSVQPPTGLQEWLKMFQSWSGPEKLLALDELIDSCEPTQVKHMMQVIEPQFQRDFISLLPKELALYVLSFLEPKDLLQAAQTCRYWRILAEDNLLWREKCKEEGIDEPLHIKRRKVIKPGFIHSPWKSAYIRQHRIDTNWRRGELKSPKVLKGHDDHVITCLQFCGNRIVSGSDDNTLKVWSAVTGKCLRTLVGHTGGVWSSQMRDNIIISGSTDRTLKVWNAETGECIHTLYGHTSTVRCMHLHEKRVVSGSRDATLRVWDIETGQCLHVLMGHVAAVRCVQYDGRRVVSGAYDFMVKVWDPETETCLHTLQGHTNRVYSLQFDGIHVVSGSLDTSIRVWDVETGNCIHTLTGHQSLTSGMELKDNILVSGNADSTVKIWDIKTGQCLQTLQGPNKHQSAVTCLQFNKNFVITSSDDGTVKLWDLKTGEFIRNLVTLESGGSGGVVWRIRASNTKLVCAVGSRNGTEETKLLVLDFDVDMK
GPR151 activ – activators of human GPR151, primary screen, cell-based, PathHunter beta-arrestin, luminescence; G-protein coupled receptor 151 (Homo sapiens), Q8TDV0; PathHunter beta-arrestin GPR151 cells; activation, % at 11.2 µM; hit rate 1% among 650,000; AID 1508602, 2020; in the data active means activation above about 4.9%
MITF confirm – MITF inhibitors, retest of hits, confirmation, biochemical, AlphaScreen, triplicate; inhibition, % at 2.6 µM; shares compounds with MITF inh; AlphaScreen MITF homodimerization, biotin/His-MITF beads; hit rate 16% among 4,700; AID 1259372, 2018;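 active means inhibition above a cutoff derived from the DMSO control wells, cut at about 28% in these data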;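 further: inhibitors lower the bead chemiluminescence by keeping MITF from dimerizing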
AS interf ctr – AlphaScreen optical interference compounds, counter-screen for MITF inhibitor project, biochemical, triplicate. shares compounds with MITF inh. LysRS AlphaScreen counterscreen, signal interference. inhibition, % at 2.6 µM. hit rate 7.6% among 4,700;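 active means inhibition above a cutoff derived from the DMSO control wells, cut at about 30% in these data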
Hits are given with their value; 0 = inactive; - = no result given. Hits are enriched below; roughly 3.4% of the tested compounds scored in any of these assays.

SMILES	TEAD-YAP inh	MITF inh	FBW7 activator	GPR151 activ	MITF confirm	AS interf ctr
Cc1nc2ccc(P(=O)(O)O)cc2s1	0	55	0	0	0	40
COc1ccc(-c2nn(CCC#N)cc2C(=O)Oc2ccc(C=O)cc2OC)cc1OC	0	0	0	0	-	-
COc1cccc(CN2CCN(Cc3ccc(C)cc3)CC2)c1	0	77	0	0	0	0
CCOC(=O)c1ccc(NC(=O)CCc2nc(C3=CCN(C)CC3)no2)cc1	0	62	3.4	0	69	38
Cc1ccc(CN2CCN(Cc3ccccc3Cl)CC2)cc1	0	59	0	0	0	0
COc1ccc(CN2CCN(Cc3ccccc3)CC2)c(O)c1	0	0	0	0	-	-
CC(=O)c1ccc(-c2ccccc2)cc1	0	0	0	0	-	-
O=C(Cn1c[n+]([N-][N+](=O)[O-])cn1)Nc1nncs1	0	0	0	0	-	-
CC(=O)c1ccc(N2CCN(Cc3ccc(F)cc3)CC2)cc1	0	0	0	0	-	-
CCOC(=O)C1=C(C)N(C)C(=O)C12C(C#N)=C(N)Oc1ccccc12 (stereo unspecified)	0	0	0	0	-	-
C[C@]12CCC(OC3CCCCO3)CC1CCC1C2CC[C@]2(C)C(O)CCC12 (stereo partly specified)	0	0	0	0	-	-
COc1cc(CN2CCN(CCO)CC2)cc(OC)c1OC	0	0	0	0	-	-
CC(=O)c1cccc(NC(=O)N(Cc2ccco2)C2CCN(Cc3ccncc3)CC2)c1	0	0	0	0	-	-
CC(C)CCCn1c(O)c(/C=C2\C=CC=N2)c(=O)[nH]c1=O	0	0	0	0	-	-
O=C(Cn1ncn2cccc2c1=O)N1CCC2(CC1)OCCO2	0	0	0	0	-	-
CSc1ccc(CN2CCN(Cc3cccc(Cl)c3)CC2)cc1	0	67.0	0	0	0	0
COc1cccc(CN2CCN(Cc3ccccc3Cl)CC2)c1	0	86	0	0	0	0
Nc1ccc2cc3c(nc2n1)CCN(CCc1cccs1)C3	0	0	0	0	-	-
OCCN1CCN(Cc2cccc(Cl)c2)CC1	0	83	0	0	0	0
COc1ccc(CN2CCN(Cc3ccc(C)cc3)CC2)cc1Br	0	53	0	0	0	0
COc1cccc(CN2CCN(c3ccc(C(C)=O)cc3)CC2)c1	0	64	0	0	0	0
O=C(CN1CCN(C(=O)COc2ccccc2F)CC1)c1cccs1	0	50.6	0	0	0	0
Fc1ccc(CN2CCN(Cc3ccc(Cl)cc3)CC2)cc1	0	68.4	0	0	0	0
COc1cc(CN2CCN(c3ccccc3)CC2)cc(OC)c1O	0	0	0	0	-	-
CC1(C)CC(NCCc2c[nH]c3ccccc23)CC(C)(C)N1	0	0	0	0	-	-
SMILES	TEAD-YAP inh	MITF inh	FBW7 activator	GPR151 activ	MITF confirm	AS interf ctr
CCC(C)N1CCN(Cc2ccc(OC)cc2)CC1 (stereo unspecified)	0	69.1	0	0	0	0
CCOc1ccc(CN2CCN(Cc3ccc(F)cc3)CC2)cc1	0	61	0	0	0	0
O=c1c(CN2CC=C(c3ccc(F)cc3)CC2)coc2ccccc12	0	0	0	0	-	-
Cn1cccc1/C=C1/C(=O)NC(=S)N(c2ccc(Cl)cc2)C1=O	0	0	0	0	-	-
CCOC(=O)C1C2NC(=S)N(CCc3ccccc3)C1(C)Oc1ccc(Br)cc12 (stereo unspecified)	0	0	0	0	-	-
CN1CCN(Cc2coc3ccccc3c2=O)CC1	55	51	0	0	0	0
COc1cccc(/C=c2\sc3n(c2=O)C2c4ccccc4OC(C)(N=3)C2C(C)=O)c1O (stereo unspecified)	0	0	0	0	-	-
O=C(CN1CCN(C(=O)Cc2ccc(F)cc2)CC1)c1cccs1	0	0	0	0	-	-
CCOc1ccc(CN2CCN(Cc3cccc(Cl)c3)CC2)cc1	0	66.8	0	0	0	0
CC(=O)c1ccc(OC(=O)N(C)c2ccccc2)cc1	0	0	0	0	-	-
COc1ccc(CN2CCN(Cc3ccc(C)cc3)CC2)cc1	0	80.2	0	0	0	0
O=C(Oc1cccc2cccnc12)c1cccc(S(=O)(=O)N2CCCCCC2)c1	0	0	0	0	-	-
CC(C)(C)n1cc(C(=O)c2ccccc2O)cn1	0	0	0	0	-	-
COc1ccc(CN2CCN(Cc3ccccc3Cl)CC2)cc1Br	0	78	0	0	0	0
COc1cc(CN2CCN(C(C)C)CC2)cc(OC)c1O	0	71.5	0	0	0	0
CCc1ccc(N2C(=O)CC(=O)NC2=O)cc1	0	69.3	0	0	0	0
CN1CCN(Cc2ccccc2Cl)CC1	0	64	0	0	0	0
CCC(C)N1CCN(Cc2ccc3c(c2)OCO3)CC1 (stereo unspecified)	0	71.3	0	0	0	0
CN(C)[C@@H]1C(=O)C(C(N)=O)=C(O)[C@@]2(O)C(=O)C3=C(O)c4c(O)cccc4[C@@](C)(O)[C@H]3C[C@@H]12	0	0	0	0	-	-
CN1CCN(C(=O)COc2ccc(C(C)(C)C)cc2)CC1	0	0	0	0	-	-
CCN1CCN(Cc2cccc(Cl)c2Cl)CC1	0	0	0	0	-	-
COc1ccc(CN2CCN(Cc3cccc(OC)c3)CC2)cc1	0	63	0	0	0	0
CC(=O)c1cccc(N/C(N)=N/[N+](=O)[O-])c1	0	0	0	0	-	-
COc1ccc(CN2CCN(Cc3ccc(Cl)cc3)CC2)cc1	0	82.7	0	0	0	0
CCOC(=O)c1ccc(NC(=O)C(=O)O)cc1	0	0	0	0	-	-
SMILES	TEAD-YAP inh	MITF inh	FBW7 activator	GPR151 activ	MITF confirm	AS interf ctr
COc1ccc(CN2CCN(Cc3cccc(Br)c3)CC2)cc1Br	0	76	0	0	0	0
CCC(C)N1CCN(Cc2ccc(OC)c(OC)c2)CC1 (stereo unspecified)	0	64.0	0	0	0	0
Clc1cccc(CN2CCN(Cc3ccccc3Br)CC2)c1	0	77	0	0	0	0
Cc1cc(N2CCN(C)CC2)nc(N)n1	0	0	0	0	-	-
Fc1ccc(CN2CCN(c3ccc(Cl)cc3)CC2)cc1	0	0	0	0	-	-
COc1cccc(CN2CCN(Cc3ccccc3Br)CC2)c1	0	73	0	0	0	0
COc1cc(OC)c(CN2CCN(C)CC2)cc1Br	0	62.4	0	0	0	0
OCCN1CCN(Cc2cccc(Cl)c2Cl)CC1	0	65	0	0	0	0
O=c1c2ccccc2nc(/C=C/c2ccc(Br)cc2)n1-c1ccc(O)cc1	0	0	0	0	-	-
COc1ccc(CN2CCN(Cc3ccc(OC)cc3)CC2)cc1	0	0	0	0	-	-
COc1ccc(N2CCN(Cc3cccc(OC)c3)CC2)cc1	0	0	0	0	-	-
